The results in this text go back to the supplement of paper PMC8047044.

Structures can show the parent of a compound that is named as a salt.

The test system of the assay is Neuro-2a. Briefly: neurite formation score, plate-normalized to DMSO control mean 5.04 (score (0-8 scale)); higher = more or longer neurites. Conditions: 1 µM. The method, then: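 Neuro-2a mouse neuroblastoma cells in PLL-coated 96-well plates were pre-treated for 1 h in DMEM(+) with each kinase inhibitor at 1 µM, then switched to serum-free DMEM(-) with inhibitor to induce neurite outgrowth and fixed about 2-3 h later. Three blinded observers scored neurite formation from 0 (no neurites) to 8 (long neurites on almost all cells).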
Take `Cc1nc(NC(=O)N2CCC[C@H]2C(N)=O)sc1-c1ccnc(C(C)(C)C(F)(F)F)c1`: the neurite formation score stood at 5.24. `Nc1nc(Nc2ccc(S(N)(=O)=O)cc2)nn1C(=O)c1c(F)cccc1F` showed a neurite formation score of 5.02.

On to `O=C1NC(=O)/C(=C/c2cccc(C(F)(F)F)c2)S1`, for which the neurite formation score came out at 4.36. As to `O=C(c1cccc(Cl)c1F)N1CCN(Cc2cccc(Nc3nccs3)n2)CC1`, the neurite formation score was 4.14. With `Cc1ccc(NC(=O)c2ccc(CN3CCN(C)CC3)cc2)cc1Nc1nccc(-c2cccnc2)n1` [Imatinib Mesylate (STI571)], the neurite formation score amounted to 4.91. As to `O=C1c2ccc(Nc3ccc(F)cc3F)cc2CCc2ccc(OC[C@H](O)CO)cc21` [Skepinone-L], the neurite formation score came out at 5.02.

On to `CCNC(=O)Nc1ccc(-c2nc3c(c(N4CCOC[C@@H]4C)n2)CCN(C2COC2)C3)cc1`, for which the neurite formation score turned out to be 4.24.

`Cc1cc([C@@H](C)Nc2ccccc2C(=O)O)c2nc(N3CCOCC3)cc(=O)n2c1` gave a neurite formation score of 4.57. Turning to `CC(C)(C)c1ccc(S(=O)(=O)/C=C/C#N)cc1`, the neurite formation score worked out at 4.21. Compound `O=C(c1ccc(/C=C/c2n[nH]c3ccccc23)cc1)N1CCNCC1` displayed a neurite formation score of 6.02. In turn, `CN(C)C/C=C/C(=O)Nc1cc2c(Nc3ccc(F)c(Cl)c3)ncnc2cc1O[C@H]1CCOC1` [Afatinib (BIBW2992)] had a neurite formation score of 3.57. In the case of `CS(=O)(=O)c1cccc(CNc2nc(Nc3ccc4c(c3)CCC(=O)N4)ncc2C(F)(F)F)c1`, the neurite formation score was 3.47. `Cc1cc(Nc2nc(N[C@@H](C)c3ncc(F)cn3)ncc2Cl)[nH]n1` came in with a neurite formation score of 3.8. Under `O=S(=O)(NCCNC/C=C/c1ccc(Br)cc1)c1cccc2cnccc12` stands 4.54; under `O=C(Nc1cccc(Nc2ncc(Br)c(NCCc3cnc[nH]3)n2)c1)N1CCCC1`, 3.91. Then `CC(C)[C@H](CO)Nc1nc(Nc2cccc(Cl)c2)c2ncn(C(C)C)c2n1` [Purvalanol A], with 3.54.

`CCOc1cc2ncc(C#N)c(Nc3ccc(OCc4ccccn4)c(Cl)c3)c2cc1NC(=O)/C=C/CN(C)C` [Neratinib (HKI-272)] came in with a neurite formation score of 3.47. `CN(C)c1nc2c(Br)c(Br)c(Br)c(Br)c2[nH]1`: the neurite formation score is 5.02. On to `O=C(Nc1ccc(CN2CCOCC2)cc1)c1ccc(-c2cccc(Cl)c2)o1`, for which the neurite formation score came to 4.9. Under `Cc1ccc(C(=O)Nc2cccc(C(F)(F)F)c2)cc1Nc1nc(-c2cccnc2)nc2c1cnn2C` stands 3.96; under `Cn1cc(-c2ccc3ncc(Cc4ccc5ncccc5c4)n3n2)cn1`, 4.63; under `O=C(Nc1c[nH]nc1-c1nc2ccc(CN3CCOCC3)cc2[nH]1)NC1CC1`, 4.02.

On to `CC(=O)c1c(C)c2cnc(Nc3ccc(N4CCNCC4)cn3)nc2n(C2CCCC2)c1=O`, for which the neurite formation score stood at 4.57.

`Nc1nccc(Oc2ccc(NC(=O)c3c[nH]cc(-c4ccc(F)cc4)c3=O)cc2F)c1Cl` came in with a neurite formation score of 3.96.

Take `CCN(CC)CCCCNc1ncc2cc(-c3cc(OC)cc(OC)c3)c(NC(=O)NC(C)(C)C)nc2n1`: the neurite formation score was 4.24. In turn, `CNC(=O)c1c(F)cccc1Nc1nc(Nc2cc3c(cc2OC)CCN3C(=O)CN(C)C)nc2[nH]ccc12` displayed a neurite formation score of 4.96. Compound `Nc1ccc(C(=O)Nc2cccc(-c3nc(N4CCOCC4)c4oc5ncccc5c4n3)c2)cn1` showed a neurite formation score of 4.54. The compound `Nc1nc(NCCNc2ncc(-n3ccnc3)c(-c3ccc(Cl)cc3Cl)n2)ccc1[N+](=O)[O-]` showed a neurite formation score of 5.29. Regarding `Cc1c(NC(=O)OC[C@@H]2COCCN2)cn2ncnc(Nc3ccc4c(cnn4Cc4cccc(F)c4)c3)c12`, the neurite formation score came to 2.91.

For `Nc1nc(N)c(N=O)c(OCC2CCCCC2)n1`, the neurite formation score was 4.57. In the case of `OCCn1cc(-c2cnc3nnn(Cc4ccc5ncccc5c4)c3n2)cn1`, the neurite formation score amounted to 5.02.

As to `CC(C)(C)c1cnc(CSc2cnc(NC(=O)C3CCNCC3)s2)o1`, the neurite formation score was found to be 4.57.

`Cc1ccc(NC(=O)c2cccc(N(C)C)c2)cc1NC(=O)c1ccc(O)cc1` yielded a neurite formation score of 5.63. For `COc1cc(-c2cc(-c3cccc(O)c3)cnc2N)cc(OC)c1OC`, the neurite formation score is 3.88. Then `CCCS(=O)(=O)Nc1ccc(F)c(C(=O)c2c[nH]c3ncc(Cl)cc23)c1F`, with 2.91; and `COc1ncc(-c2ccc3nccc(-c4ccnnc4)c3c2)cc1NS(=O)(=O)c1ccc(F)cc1F`, with 2.63. Under `CS(=O)(=O)N1CCN(Cc2cc3nc(-c4cccc5[nH]ncc45)nc(N4CCOCC4)c3s2)CC1` stands 4.24.
